These results are taken from PubChem BioAssay (Tox21).

The nature of assay [1]: qHTS assay to identify small molecule agonists of the vitamin D receptor (VDR) signaling pathway - cell viability counter screen (AID 743224; active = well fitted curve in the direction sought with a large enough effect in the repeat runs; an effect the other way counts as inactive or inconclusive; note: series mostly up to about 63 µM; nearly all actives have a fitted effect of over 50% in size). Summed up:
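VDR-bla cells were preincubated 4 h at 37C/5% CO2, then exposed to compounds for 16 h. After the 2 h room-temperature bla FRET read, CellTiter-Glo was added to the same wells and luminescence read after 30 min.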
For orientation: qHTS replaces the single test concentration by a dilution series.

Assay [2] is described as follows: qHTS assay to identify small molecule antagonists of the vitamin D receptor (VDR) signaling pathway - cell viability counter screen (AID 743225; active = well fitted curve in the direction sought with a large enough effect in the repeat runs; an effect the other way counts as inactive or inconclusive; note: nearly all actives have a fitted effect of over 50% in size). Summed up: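 Cytotoxicity counter screen read by CellTiter-Glo luminescence (30 min, room temperature) in the same wells as the VDR-bla antagonist readout. HEK 293T VDR-UAS-bla cells had 16 h at 37C with compound and 3 nM (final) 1-alpha,25-dihydroxyvitamin D3, then 2 h with FRET substrate.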

A short description of assay [3]: qHTS assay to identify small molecule agonists of the NFkB signaling pathway - cell viability counter screen (AID 1159515). Note: series mostly up to about 61 µM; nearly all actives have a fitted effect of over 55% in size. Summed up: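 NFkB-bla ME-180 cells, 2,000/well, were plated overnight at 37 C, 5% CO2, then exposed to compounds in DMSO for 5 hr. After the bla FRET read, CellTiter-Glo was added to the same wells; luminescence was read after 30 min at room temperature.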

Assay [4] can be described thus: qHTS assay to identify small molecule agonists of the endoplasmic reticulum stress response signaling pathway (AID 1159516; active = well fitted activation curve with a large enough effect in the signal ratio in the repeat runs, not every such curve was filed as active; the % refers to the signal ratio). The gist of the method:
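CellSensor ESRE-bla HeLa cells, carrying a beta-lactamase reporter driven by the ER stress response element, were plated overnight and exposed to compounds for 5 hr at 37 C. Reporter activity was read as FRET substrate fluorescence after 2 hr at room temperature.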

A short description of assay [5]: qHTS assay to identify small molecule agonists of the endoplasmic reticulum stress response signaling pathway - cell viability counter screen (AID 1159517). Note: series mostly up to about 61 µM; nearly all actives have a fitted effect of over 50% in size. Summed up:
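Cells, HeLa ESRE-bla; density, 1,500/well; dosing, 5 hr at 37 C, 5% CO2; readout, CellTiter-Glo luminescence after 30 min RT.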

Assay [6] is described as follows: qHTS assay to identify small molecule antagonists of the retinoid-related orphan receptor gamma (ROR-gamma) signaling pathway - cell viability counter screen (AID 1159520; active = well fitted curve in the direction sought with a large enough effect in the repeat runs; an effect the other way counts as inactive or inconclusive; note: nearly all actives have a fitted effect of over 50% in size). Summed up: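 Cytotoxicity was read from cellular ATP (CellTiter-Glo luminescence) after 16 hr at 37 C with 1 uM doxycycline induction. The inducer was added 2 hr after compound transfer to Tet-on ROR gamma CHO cells.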

Assay [7] concerns the target Nuclear receptor ROR-gamma (Homo sapiens) (UniProt P51449). Description: qHTS assay to identify small molecule antagonists of the retinoid-related orphan receptor gamma (ROR-gamma) signaling pathway (AID 1159521; active = well fitted curve in the direction sought with a large enough effect in the repeat runs; an effect the other way counts as inactive or inconclusive; note: nearly all actives have a fitted effect of over 50% in size; note: potency is the fitted concentration of half-maximal effect). The gist of the method:
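Antagonist read-out: drop in luminescence (ONE-Glo) from an RORE-LUC reporter in CHO cells with doxycycline-inducible ROR-gamma; 2 hr compound pretreatment, 1 uM doxycycline, 16 hr incubation at 37 C.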

Assay [8] is described as follows: qHTS assay to identify small molecule agonists of the AP-1 signaling pathway - cell viability counter screen (AID 1159525). Note: nearly all actives have a fitted effect of over 55% in size. Summed up: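 Luminescent ATP readout (Cell Titer Glo, 30 min RT), normalised to DMSO and tetra n-octyl ammonium bromide controls. Cells were ME-180 AP-1-bla in 0.5% dialyzed FBS Opti-MEM, with a 5 h, 37 °C compound exposure.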
A short description of assay [9]: qHTS assay to identify small molecule agonists of the AP-1 signaling pathway (AID 1159526).
Assay [10] concerns the target Retinoic acid receptor RXR-alpha (Homo sapiens) (UniProt P19793). Put plainly: qHTS assay to identify small molecule agonists of the RXR signaling pathway (AID 1159527). Note: nearly all actives have a fitted effect of over 35% in size. Note: potency is the fitted concentration of half-maximal effect. The gist of the method:
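Agonist-mode beta-lactamase reporter assay: HEK 293T RXR-alpha-UAS-bla cells treated 16 hr at 37 C with compounds, 9-cis retinoic acid as positive control. LiveBLAzer FRET substrate, 405 nm excitation, 460/530 nm emission.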

Several values for one entry are separate records, joined by “and”; a condition that tells them apart may be missing. Equal values may be shown once. Inconclusive results are not listed. Some structures have more than one record in an assay (separate samples or runs), and their calls can disagree. Activity calls are given as the source filed them. Unless noted, calls come from the whole dose curve.

Chain of Retinoic acid receptor RXR-alpha (Homo sapiens) (P19793 whole entry, looked up): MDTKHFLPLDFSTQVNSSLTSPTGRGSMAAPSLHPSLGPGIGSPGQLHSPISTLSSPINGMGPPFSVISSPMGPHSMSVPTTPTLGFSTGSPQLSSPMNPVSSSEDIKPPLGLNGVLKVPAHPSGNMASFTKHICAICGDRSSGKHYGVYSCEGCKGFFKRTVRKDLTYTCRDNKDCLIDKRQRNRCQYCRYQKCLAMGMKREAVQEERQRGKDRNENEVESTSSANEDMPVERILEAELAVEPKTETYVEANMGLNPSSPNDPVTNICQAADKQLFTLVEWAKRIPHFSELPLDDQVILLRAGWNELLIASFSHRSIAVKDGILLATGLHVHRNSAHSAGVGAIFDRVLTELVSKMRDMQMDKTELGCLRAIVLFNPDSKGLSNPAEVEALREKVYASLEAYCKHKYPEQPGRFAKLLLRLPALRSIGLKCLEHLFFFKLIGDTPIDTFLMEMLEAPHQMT

With `COc1cc(NC(=O)CC(C)=O)c(OC)cc1Cl`, the Potency entry in assay [1], in assay [2], in assay [3], in [4], in assay [5] and in assay [6] was “inactive” each time. Besides, the Potency result in assay [7], in assay [8] and in assay [10] was “inactive” throughout. Also, the call in [9] was inactive.
On to `CC(=O)OC(C)(C)C1CC=C(C)CC1` (centres undefined), for which the Potency entry in assay [1], in assay [2], in [3], in [4], in assay [5] and in assay [6] was “inactive” throughout. Also, the Potency result in assay [7], in [8] and in [10] was “inactive” each time. In [9], the compound was classed as inactive.
As to `OB(O)O`, the Potency result in assay [1], in [2], in [3], in assay [4], in assay [5] and in [6] was “inactive” each time. Further, the Potency result in assay [7] and in assay [8] was “inactive” in each case. In addition, in assay [9], the compound was classed as inactive. Moreover, the Potency in [10] is 15.5 µM (active).
As for `COC(=O)CCCCC(=O)OC`, the Potency result in [1], in [2], in [3], in assay [4], in [5] and in [6] was “inactive” in each case. Also, the Potency result in assay [7], in assay [8] and in [10] was “inactive” each time. Moreover, the result in [9] was inactive.
Take `CC/C=C(\C(=O)N[C@@H]1C(=O)N2C(C(=O)OCOC(=O)C(C)(C)C)=C(COC(N)=O)CS[C@H]12)c1csc(N)n1`: the Potency result in [1], in assay [3], in assay [4], in [5], in assay [6] and in assay [7] was “inactive” throughout. In addition, the Potency result in assay [8] and in [10] was “inactive” in each case. For the same compound, the result in assay [9] was inactive.
For the compound `CC1(C)[C@@H](O[C@H]2O[C@H](C(=O)O)[C@@H](O)[C@H](O)[C@H]2O[C@@H]2O[C@H](C(=O)O)[C@@H](O)[C@H](O)[C@H]2O)CC[C@]2(C)[C@H]3C(=O)C=C4[C@@H]5C[C@@](C)(C(=O)O)CC[C@]5(C)CC[C@@]4(C)[C@]3(C)CC[C@@H]12`, the Potency result in assay [1], in assay [2], in assay [3], in assay [4], in assay [5] and in assay [6] was “inactive” throughout. Besides, the Potency result in assay [7], in assay [8] and in assay [10] was “inactive” throughout. The call in assay [9] was inactive.
`C=CC(C)(C)C`: the Potency entry in assay [1], in [2], in assay [3], in [4], in [5] and in assay [6] was “inactive” throughout. Further, the Potency result in assay [7], in assay [8] and in [10] was “inactive” throughout. The compound was classed as inactive in [9].
On to `Cc1cc(C)cc(O)c1`, for which the Potency entry in [1], in assay [2], in assay [3], in assay [4], in assay [5] and in [6] was “inactive” throughout. Further, the Potency result in assay [7], in [8] and in assay [10] was “inactive” in each case. For the same compound, the compound was classed as inactive in assay [9].
As to `C=C(CC(=O)O)C(=O)O`, the Potency entry in assay [1], in assay [2], in assay [3], in assay [4], in assay [5] and in assay [6] was “inactive” each time. Also, the Potency result in assay [7], in assay [8] and in assay [10] was “inactive” each time. Besides, the outcome in assay [9] was inactive.
As to `O=c1c(O)c(-c2ccc(O)c(O)c2)oc2cc(O)cc(O)c12`, the Potency result in [1], in assay [2], in [3], in assay [4], in assay [5] and in assay [6] was “inactive” throughout. Also, the Potency result in [8] and in assay [10] was “inactive” in each case. For the same compound, the Potency result in [7] was “inactive and 43.6 µM (active) and 54.5 µM (active)”. The compound was classed as inactive in [9].
Turning to `Nc1cccc(C(F)(F)F)c1`, the Potency entry in [1], in [2], in assay [3], in assay [4], in assay [5] and in [6] was “inactive” throughout. Also, the Potency result in assay [7], in assay [8] and in [10] was “inactive” each time. In addition, the result in assay [9] was inactive.
Take `N[C@@H](Cc1cc(I)c(Oc2ccc(O)c(I)c2)c(I)c1)C(=O)O`: the Potency result in [1], in assay [2], in [3], in [4], in [5] and in [6] was “inactive” each time. In addition, the Potency result in assay [7], in assay [8] and in [10] was “inactive” in each case. Besides, the compound was called inactive in assay [9].
Turning to `CC(=O)c1nccs1`, the Potency entry in [1], in [2], in assay [3], in assay [4], in assay [5] and in assay [6] was “inactive” throughout. For the same compound, the Potency entry in assay [7], in assay [8] and in assay [10] was “inactive” in each case. For the same compound, in assay [9], the call was inactive.
Take `Cc1nnc(NS(=O)(=O)c2ccc(N)cc2)s1`: the Potency entry in assay [1], in [2], in assay [3], in assay [4], in [5] and in assay [6] was “inactive” throughout. The Potency result in [7], in assay [8] and in assay [10] was “inactive” in each case. Further, the call in assay [9] was inactive.
In the case of `O=[N+]([O-])c1ccccc1C(F)(F)F`, the Potency entry in [1], in assay [2], in assay [3], in [4], in [5] and in [6] was “inactive” throughout. The Potency result in assay [7], in assay [8] and in assay [10] was “inactive” throughout. Moreover, in assay [9], the call was inactive.
Turning to `O=c1n(CCCN2CCN(c3cccc(Cl)c3)CC2)nc2ccccn12`, the Potency entry in assay [1], in [2], in assay [3], in [4], in assay [5] and in [6] was “inactive” each time. In addition, the Potency entry in assay [7], in [8] and in [10] was “inactive” throughout. The compound was called inactive in assay [9].
On to `CCCCCC(C)=O`, for which the Potency entry in [1], in assay [2], in assay [3], in assay [4], in assay [5] and in assay [6] was “inactive” throughout. The Potency entry in assay [7], in [8] and in [10] was “inactive” in each case. For the same compound, the compound was classed as inactive in [9].
`COc1ccccc1[N+](=O)[O-]`: the Potency result in [1], in [2], in assay [3], in assay [4], in assay [5] and in assay [6] was “inactive” throughout. Moreover, the Potency result in assay [7], in assay [8] and in [10] was “inactive” in each case. In assay [9], the result was inactive.
With `C[n+]1ccn(CCO)c1`, the Potency result in [1], in [2], in [3], in [4], in assay [5] and in assay [6] was “inactive” throughout. For the same compound, the Potency result in [7], in assay [8] and in assay [10] was “inactive” throughout. Further, the compound was called inactive in assay [9].
In the case of `COc1c2ccoc2cc2oc(=O)ccc12`, the Potency entry in assay [1], in [2], in assay [3], in assay [4], in assay [5] and in assay [6] was “inactive” in each case. Further, the Potency result in assay [7], in [8] and in [10] was “inactive” throughout. Further, the compound was classed as inactive in assay [9].
As for `CCCCCNCCCCC`, the Potency result in assay [1], in [2], in assay [3], in [4], in assay [5] and in assay [6] was “inactive” each time. Moreover, the Potency entry in assay [7], in assay [8] and in assay [10] was “inactive” each time. Moreover, in [9], the outcome was inactive.
For `CC1(C)C(=O)N(Cl)C(=O)N1Cl`, the Potency entry in assay [1], in assay [2], in assay [3], in assay [4], in [5] and in [6] was “inactive” throughout. Besides, the Potency result in [7], in [8] and in assay [10] was “inactive” throughout. Besides, in [9], the compound was classed as inactive.
